Results as given in ChEMBL document CHEMBL4513135, “CO-ADD screening of IQOG CSIS (Spain) compounds”.
Entries with a potency or affinity are not part of this list.

System: Cryptococcus neoformans
Settings: Concentration 32 ug.mL-1; ASSAY_TEST Inhibition of Fungal Growth; detection method Resazurin; Absorption (OD600-OD570); plate type 384well; NBS; CORNING #3640

Compound	Inhibition [%]
N#Cc1cc(C#N)c(Cl)nc1Cl	24.8
COc1ccc(-c2cc(-c3cc4ccccc4nc3Cl)cc(=O)[nH]2)cc1	-53.36
C#CCNc1nc(NCCC2CCN(Cc3ccccc3)CC2)c(C#N)cc1C#N	-89.93
Cl.ClCCCC1CCNCC1	-2.91
CN1C/C(=C\Br)n2c1c(C#N)cc(C#N)c2=O	-48.49
O=C1OC(c2ccccc2)=NC1=Cc1ccc([N+](=O)[O-])cc1	-3.36
C#CCNc1nc(NCCCCC2CCN(Cc3ccccc3)CC2)c(C#N)cc1C#N	-10.91
CC(=O)NC(=Cc1ccccc1)C(=O)O	-0.91
COC1=C(C#N)CCC(=O)N1	-77.28
CCOC(=O)C1=C(C)OC(N)=C(C#N)C1c1ccncc1 (configuration not stated)	-58.29
COC1(N)Oc2ccc3ccccc3c2C(c2ccccc2)C1(Br)C#N (configuration not stated)	-6.17
Cc1nc2c3cnn(-c4ccccc4)c3nc(C)n2n1	-6.35
C#CCN(C)Cc1cc2cc(OCc3ccc(OC)c4ncccc34)ccc2n1C	-26.86
COc1ccc(CNNC(=O)c2cc3ccccc3[nH]2)cc1	-2.55
CCOC(=O)c1c(C)[nH]c2ccc(OC)cc12	-2.15
C=CCNc1[nH]c2ccc(O)cc2c1C#N	-48.34
N#C[C@]1(Br)C(=N)Oc2ccc3ccccc3c2[C@@H]1c1ccc([N+](=O)[O-])cc1	-3.1
Cc1cnc2ccc(Br)cn12	-0.9
Cl.ClCCCN1CCCCC1	-10.65

Compound	Inhibition [%]
CNCc1cc2ccccc2n1C.Cl	-5.12
O=C(O)C(=Cc1ccccc1)NC(=O)c1ccccc1	-6.77
C#CCNc1ncc(C#N)c(N)n1	-34.7
COc1ccc2cc(C3C4=C(CC(C)(C)CC4=O)Oc4nc5c(c(N)c43)CCCC5)c(Cl)nc2c1 (configuration not stated)	-9.09
CN1C/C(=C\Cl)n2c1c(C#N)c(-c1ccccc1)c(C#N)c2=O	-47.27
CC(C)(C)OC(=O)N[C@H]1CC[C@H](O)CC1	-36.58
C#CCNc1cccc(F)n1	-45.04
C#CCN(C)c1nc(OC)c(C#N)c(-c2ccccc2)c1C#N	-56.39
Cc1ccc(CNNC(N)=O)cc1.Cl	-5.64
COc1cc(C2C(C#N)=C(N)Oc3ccc4ccccc4c32)ccc1O (configuration not stated)	-49.89
COc1cccc(-c2c(C#N)c(=O)oc3c2ccc2ccccc23)c1	-2.58
O=C(O)c1cc2ccccc2[nH]1 [INDOLE-2-CARBOXYLIC ACID]	-9.27
COC1=C(C#N)C(c2ccccc2)C(C=O)=C(Cl)N1 (configuration not stated)	-31.69
CC(=O)Oc1ccc(C=C2N=C(c3ccccc3)OC2=O)c(OC(C)=O)c1	-6.54
Cl.NC1(C(=O)O)CC1c1cccc(Cl)c1 (configuration not stated)	-0.59
C#CCN(C)Cc1cc2cc(OCCCC3CCN(Cc4ccc(OC)c5ncccc45)CC3)ccc2n1C	-73.89
Cn1c(CNNC(=O)Cc2cccc3ccccc23)cc2ccccc21	-2.04
Cl.N#Cc1cc(C#N)c(N2CCCC2)nc1Cl	-52.24
